The source of these data is PubChem BioAssay (NCATS).

SMILES strings stand for the structures. Records with an inconclusive call do not appear. Active and inactive are the calls of the source. Unless noted, calls follow the shape of the dose curve; as a rule, active = well fitted curve in the direction sought with a large enough effect; inconclusive = small, poorly fitted or top-dose-only effect, or another doubt; inactive = no such curve, though single readings can be large; an effect the other way counts as inactive or inconclusive.

Assay [1] has as its target Thyrotropin-releasing hormone receptor (Homo sapiens) (UniProt P34981). Put plainly: qHTS for Small Molecule Agonists and Allosteric Enhancers of Human TRH Receptor: Validation Screen for Agonists (AID 493127;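 active = calcium activation more than 3 SD above the typical response in the agonist read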;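 also: intracellular calcium rise by fluo-8 fluorescence before TRH EC20 addition; 0% is about no effect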). The settings on record: TRH receptor agonist cell assay; at 2 µM; stronger effect = higher value. The gist of the method:
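Cells 2000/well, 10% FCS, 18 h 33.5C/5% CO2 → fluo-8 Ca dye, RT 30 min–1.5 h → FDSS baseline 10 × 1 s → compound added → 230 cycles (1 s/cycle) agonist mode. TRH controls.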
In general terms: qHTS replaces the single test concentration by a dilution series.

A short description of assay [2]: Nrf2 qHTS screen for inhibitors: Validation (AID 493153; active = well fitted inhibition curve with a large enough effect in the main read-out, with a control signal flat, not every such curve was filed as active). The following applies: A549 ARE-Fluc reporter, 18-24 h; Potency: luciferase luminescence; viability change: measured here: cytotoxicity max response; luciferase luminescence, at 46.1 µM (top of the series). The gist of the method:
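Luminescence from an ARE-firefly luciferase reporter in A549 cells gives Nrf2 inhibition; an earlier CellTiter-Fluor fluorescent read flags cytotoxicity. Cells in 5% FBS OPTI-MEM received compound dilution series for 18-24 h at 37°C.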

Assay [3] can be described thus: qHTS for Inhibitors of Cell Surface uPA Generation: Validation Assay (AID 493164). Also: 0% is about no effect. The following applies: mouse cells, plasminogen activation; series mostly up to 38.3 µM. The method in brief:
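RAW 264.7 cells (4000/well) were plated overnight, then exposed for 18 h at 37 C, 5% CO2 to compounds in a 7-point 1:5 titration (2.45 nM–38.3 uM final). Intracellular ATP was read by ATP-Lite luminescence.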

The target of assay [4] is Galactokinase (Homo sapiens) (UniProt P51570). Briefly: qHTS Validation Assay for Inhibitors of Human Galactokinase (GALK) (AID 493189). Also: 0% is about no effect. The following applies: purified human GALK enzyme activity, qHTS 7-point titration; series mostly up to 57.5 µM. The gist of the method:
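5 nM GALK / 100 uM galactose / 35 uM ATP, 20 mM HEPES pH8.0, 5 mM MgCl2, 60 mM NaCl, 1 mM DTT, 0.01% BSA (final). RT 1 h; Kinase-Glo Plus luminescence.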

Assay [5] is described as follows: Validation screen for small molecules that induce DNA re-replication in SW480 colon adenocarcinoma cells (AID 504364). Also: 0% is about no effect. The following applies: DNA re-replication phenotype (high-content imaging); series mostly up to 46.1 µM. The method in brief:
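250 cells/well; compound pinned in; 48 hr, 37 C, 5% CO2; Hoechst added, 40 min; nuclear fluorescence imaged, 405 ex / 500-530 em; re-replication scored as increase in high-intensity nuclei.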

Assay [6] concerns the target Peptidyl-prolyl cis-trans isomerase NIMA-interacting 1 (Homo sapiens) (UniProt Q13526). Briefly: qHTS Validation Assay to Find Inhibitors of Pin1 (AID 504536; active = well fitted inhibition curve with a large enough effect in the polarisation, with a control signal flat, not every such curve was filed as active; the % refers to the polarisation;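 also: 0% = full Pin1 enzyme wells and -100% = no-enzyme wells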). The following applies: Pin1 fluorescence polarization peptide binding assay; series mostly up to 57.5 µM. The method in brief:
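Fluorescence polarization competition: compounds (titration) displace HiFluor-488-labeled Pin1-1b peptide from Pin1 (0.3 uM final) in pH 7.5 HEPES buffer with DTT, 10 min at room temperature; %Activity normalized to no-enzyme wells, curves fitted.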

Assay [7] deals with Phosphoglycerate kinase, glycosomal (Trypanosoma brucei brucei) (UniProt P07378). Briefly: qHTS Validation Assay to Find Inhibitors of Phosphoglycerate Kinase (AID 504547).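 Also: control wells lack PGK and mark full inhibition.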 The settings on record: enzymatic PGK inhibition, coupled luminescence read-out; series mostly up to 57.5 µM. The gist of the method:
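PGK activity was coupled to GAPDH (100nM final), which generates the unstable substrate 1,3-bisphosphoglycerate in-well. Reactions ran 60 minutes at room temperature in 100mM TEA pH 7.6, 5mM MgCl2, 0.01% Tween-20, then Kinase-Glo Plus luminescence was read.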

Assay [8] concerns the target phosphoglycerate mutase (Leishmania major) (UniProt Q4Q090). Briefly: qHTS Validation Assay to Find Inhibitors of Phosphoglycerate Mutase (AID 504548). Also: % is scaled to controls: 0 for no effect and ±100 for the full control effect. The following applies: biochemical enzyme activity; series mostly up to 57.5 µM. The gist of the method: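 Lm PGAM 1.25nM final; 100 mM TEA pH 7.6, 5 mM MgCl2, 0.01% Tween-20; 45 min RT; Kinase-GloPlus, 10 min; end-point luminescence. Enzyme-free wells as negative controls.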

The target of assay [9] is Ubiquitin carboxyl-terminal hydrolase 1 (Homo sapiens) (UniProt O94782). Briefly: Inhibitors of USP1/UAF1: Pilot qHTS (AID 504865).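 Also: rhodamine fluorescence freed from ubiquitin-rhodamine substrate followed over time; top concentration of the series differs between compounds; % is scaled to controls: 0 for no effect and ±100 for the full control effect; nearly all actives have a fitted effect of over 35% in size.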 The following applies: purified USP1/UAF1, Ub-rhodamine cleavage fluorescence; series mostly up to 114 µM. The method in brief: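 In 50mM HEPES pH 7.8 containing 0.5mM EDTA, 1mM TCEP, 0.1 mg/ml BSA and 0.01% Tween-20, 1nM USP1/UAF1 is exposed to compound for 15 min, then Ub-Rho (150nM final) is added and fluorescence is read over time.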

Assay [10] in a line: qHTS for Inhibitors of ATXN expression: Validation (AID 588378). Also: % is scaled to controls: 0 for no effect and ±100 for the full control effect; nearly all actives have a fitted effect of over 75% in size. The following applies: cell-based ATXN2 expression reporter assay, luminescence; series mostly up to 57.1 µM. The gist of the method: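 Compounds were pinned onto attached HEK293 cells carrying an ATXN2-firefly luciferase construct and incubated 24 hrs at 37 degrees C. Each well then received a fluorescent viability reagent followed by luciferase substrate for end-point luminescence.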

The nature of assay [11]: qHTS for Inhibitors of ATXN expression: Validation of Cytotoxic Assay (AID 588349). Also: % is scaled to controls: 0 for no effect and ±100 for the full control effect. The following applies: cytotoxicity counter-screen for ATXN expression inhibitors, cell viability; series mostly up to 57.1 µM. The gist of the method: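 Read-out: ATP-based luminescence (CellTiter Glo) reflecting viability of HEK293 cells after 72 hr incubation at 37 degrees C with a concentration series of each compound.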

Phosphoglycerate kinase, glycosomal (Trypanosoma brucei brucei), sequence (P07378 whole entry, looked up): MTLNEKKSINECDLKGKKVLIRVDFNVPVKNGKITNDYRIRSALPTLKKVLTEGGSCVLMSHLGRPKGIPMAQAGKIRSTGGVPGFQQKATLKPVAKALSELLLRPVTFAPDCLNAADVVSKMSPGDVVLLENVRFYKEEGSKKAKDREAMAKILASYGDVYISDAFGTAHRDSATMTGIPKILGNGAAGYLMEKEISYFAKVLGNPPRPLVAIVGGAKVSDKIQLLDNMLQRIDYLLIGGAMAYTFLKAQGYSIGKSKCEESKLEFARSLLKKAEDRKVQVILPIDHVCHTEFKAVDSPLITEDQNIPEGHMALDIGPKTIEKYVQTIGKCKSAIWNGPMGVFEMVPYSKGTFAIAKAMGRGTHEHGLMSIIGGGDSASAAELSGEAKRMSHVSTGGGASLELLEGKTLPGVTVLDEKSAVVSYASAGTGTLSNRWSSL
Thyrotropin-releasing hormone receptor (Homo sapiens), sequence (P34981 whole entry, looked up): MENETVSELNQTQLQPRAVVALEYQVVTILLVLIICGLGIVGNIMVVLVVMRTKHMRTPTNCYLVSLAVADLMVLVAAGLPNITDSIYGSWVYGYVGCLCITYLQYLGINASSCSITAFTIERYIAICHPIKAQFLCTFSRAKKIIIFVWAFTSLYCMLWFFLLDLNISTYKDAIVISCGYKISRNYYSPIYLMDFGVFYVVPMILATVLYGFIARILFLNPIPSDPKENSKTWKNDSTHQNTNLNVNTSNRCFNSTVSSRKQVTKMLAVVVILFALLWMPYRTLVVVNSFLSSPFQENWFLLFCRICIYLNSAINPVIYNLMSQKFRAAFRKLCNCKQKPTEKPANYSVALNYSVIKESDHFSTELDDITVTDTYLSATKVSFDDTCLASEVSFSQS
Ubiquitin carboxyl-terminal hydrolase 1 (Homo sapiens), sequence (O94782 whole entry, looked up): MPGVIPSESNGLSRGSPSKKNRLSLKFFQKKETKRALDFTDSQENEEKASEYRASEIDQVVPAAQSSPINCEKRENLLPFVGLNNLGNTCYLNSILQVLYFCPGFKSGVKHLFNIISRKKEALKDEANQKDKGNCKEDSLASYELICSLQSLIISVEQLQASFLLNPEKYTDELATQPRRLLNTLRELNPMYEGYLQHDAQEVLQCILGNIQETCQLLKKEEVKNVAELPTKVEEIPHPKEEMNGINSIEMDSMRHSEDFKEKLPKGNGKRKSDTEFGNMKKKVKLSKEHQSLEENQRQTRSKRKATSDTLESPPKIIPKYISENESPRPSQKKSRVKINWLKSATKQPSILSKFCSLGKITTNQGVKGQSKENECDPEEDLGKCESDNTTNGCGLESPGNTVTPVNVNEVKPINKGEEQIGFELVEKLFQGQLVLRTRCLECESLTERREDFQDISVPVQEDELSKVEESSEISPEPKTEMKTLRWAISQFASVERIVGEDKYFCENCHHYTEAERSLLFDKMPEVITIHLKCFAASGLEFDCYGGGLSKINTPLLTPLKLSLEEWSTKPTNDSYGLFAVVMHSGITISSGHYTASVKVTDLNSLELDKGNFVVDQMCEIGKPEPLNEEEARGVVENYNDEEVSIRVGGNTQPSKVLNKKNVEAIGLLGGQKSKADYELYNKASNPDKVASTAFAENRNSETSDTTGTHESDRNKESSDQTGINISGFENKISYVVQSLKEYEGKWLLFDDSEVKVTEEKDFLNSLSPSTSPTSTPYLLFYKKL
Peptidyl-prolyl cis-trans isomerase NIMA-interacting 1 (Homo sapiens), sequence (Q13526 whole entry, looked up): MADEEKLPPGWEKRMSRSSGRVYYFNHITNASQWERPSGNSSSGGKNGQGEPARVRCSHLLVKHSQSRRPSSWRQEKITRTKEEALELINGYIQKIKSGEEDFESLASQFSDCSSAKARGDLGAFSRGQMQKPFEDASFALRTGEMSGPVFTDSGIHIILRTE
phosphoglycerate mutase (Leishmania major), sequence (Q4Q090 1-553): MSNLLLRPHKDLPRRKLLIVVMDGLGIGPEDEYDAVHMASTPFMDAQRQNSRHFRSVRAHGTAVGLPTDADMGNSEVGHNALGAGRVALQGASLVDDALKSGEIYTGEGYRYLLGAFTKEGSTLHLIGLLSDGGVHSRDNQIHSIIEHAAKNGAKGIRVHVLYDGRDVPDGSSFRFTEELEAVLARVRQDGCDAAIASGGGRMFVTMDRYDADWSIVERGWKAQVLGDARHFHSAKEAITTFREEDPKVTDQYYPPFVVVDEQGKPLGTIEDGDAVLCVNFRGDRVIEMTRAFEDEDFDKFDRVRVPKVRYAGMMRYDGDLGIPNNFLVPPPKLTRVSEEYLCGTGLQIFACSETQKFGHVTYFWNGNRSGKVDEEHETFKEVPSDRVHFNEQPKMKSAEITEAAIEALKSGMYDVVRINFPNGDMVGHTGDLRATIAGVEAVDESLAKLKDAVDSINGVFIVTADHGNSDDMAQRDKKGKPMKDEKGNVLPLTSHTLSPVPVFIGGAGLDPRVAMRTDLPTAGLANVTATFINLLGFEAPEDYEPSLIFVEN
Galactokinase (Homo sapiens), sequence (P51570 whole entry, looked up): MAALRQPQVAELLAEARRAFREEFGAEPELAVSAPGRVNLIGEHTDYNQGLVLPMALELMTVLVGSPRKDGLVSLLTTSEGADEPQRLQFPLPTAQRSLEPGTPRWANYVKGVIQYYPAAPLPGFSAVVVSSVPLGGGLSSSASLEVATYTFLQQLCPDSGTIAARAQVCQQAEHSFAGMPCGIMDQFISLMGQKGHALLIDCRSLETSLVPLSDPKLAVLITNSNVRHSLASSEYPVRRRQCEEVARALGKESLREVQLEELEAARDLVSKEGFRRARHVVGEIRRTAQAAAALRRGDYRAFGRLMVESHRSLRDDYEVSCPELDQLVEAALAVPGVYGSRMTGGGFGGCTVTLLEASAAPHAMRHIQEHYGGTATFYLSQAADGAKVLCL

Take `NCCCNCCSP(=O)(O)O`: the activation in [1] was 0.812% (inactive). In addition, the Potency entry in assay [2], in assay [9] and in [10] was “inactive” each time. The viability change in assay [2] came to 4.69%. Moreover, the outcome in [3], in assay [4], in [5], in assay [6], in [7] and in [8] was inactive.
`O=C(O)CN(CCN(CC(=O)O)CC(=O)O)CCN(CC(=O)O)CC(=O)O`: the activation in assay [1] is 1.81% (inactive). Besides, the Potency result in assay [2], in [9] and in [10] was “inactive” each time. Also, the viability change in [2] is -0.829%. For the same compound, the outcome in assay [3], in assay [4], in assay [5], in assay [6], in [7] and in assay [8] was inactive.
With `CCOC(=O)c1cnc2c(cnn2CC)c1NN=C(C)C`, in assay [1], the activation is -4.75% (inactive). In addition, the Potency result in assay [2] and in assay [10] was “inactive” each time. In addition, in assay [2], the viability change is -1.57%. Also, the compound was classed as inactive in assay [3], in [4], in [5], in assay [6], in assay [7] and in assay [8].
Consider `CN/C(=C\[N+](=O)[O-])NCCSCc1ccc(CN(C)C)o1`, for which, in assay [1], the activation is 0.938% (inactive). Also, the Potency result in [2], in assay [11] and in assay [10] was “inactive” throughout. Besides, in [2], the viability change was determined as 4.46%. Besides, the compound was classed as inactive in [3], in assay [4], in assay [5], in assay [6], in [7] and in assay [8].
For the compound `CC(C)[N+](C)(CCOC(=O)C1c2ccccc2Oc2ccccc21)C(C)C`, in [1], the activation was 0.875% (inactive). Besides, the Potency result in assay [2], in assay [9] and in [10] was “inactive” each time. Moreover, the viability change in assay [2] is -4.32%. The compound was called inactive in assay [3], in [4], in assay [5], in assay [6], in [7] and in assay [8].
On to `NC(=O)c1ncn([C@@H]2O[C@H](CO)[C@@H](O)[C@H]2O)c1O`, for which the activation in assay [1] was 1.12% (inactive). The Potency entry in assay [2], in assay [9], in assay [11] and in [10] was “inactive” each time. Also, the viability change in assay [2] worked out at 2.79%. In addition, the call in assay [3], in assay [4], in [5], in assay [7] and in [8] was inactive.
In the case of `CCN(CC)CCNC(=O)c1ccc(NC(C)=O)cc1`, the activation in assay [1] was 0.312% (inactive). The Potency entry in assay [2], in assay [11] and in [10] was “inactive” throughout. Also, the viability change in assay [2] was found to be 16.6%. Moreover, the compound was called inactive in assay [3], in assay [4], in assay [5], in assay [6], in [7] and in assay [8].
In the case of `CCCOc1ccccc1-c1nc2n[nH]nc2c(=O)[nH]1`, the activation in [1] is -3.25% (inactive). Also, the Potency result in assay [2], in assay [9], in [11] and in assay [10] was “inactive” throughout. For the same compound, the viability change in assay [2] was -11.3%. Moreover, the result in [3], in assay [4], in assay [5], in assay [7] and in assay [8] was inactive.
In the case of `CC(C)COCC(CN(Cc1ccccc1)c1ccccc1)N1CCCC1` (stereo not drawn), the activation in [1] was 0.812% (inactive). Moreover, the Potency result in assay [2], in assay [11] and in assay [10] was “inactive” in each case. For the same compound, the viability change in assay [2] was found to be 2.97%. Further, the compound was called inactive in assay [3], in assay [4], in assay [5], in assay [6], in assay [7] and in [8].
`CN(C)CCOC(=O)COc1ccc(Cl)cc1`: in assay [1], the activation was 0.188% (inactive). Also, the Potency entry in assay [2] and in assay [10] was “inactive” each time. Also, the viability change in assay [2] turned out to be 9.38%. For the same compound, the outcome in assay [3], in assay [4], in assay [5], in assay [6], in [7] and in assay [8] was inactive.
